The test in a line: NCI Yeast Anticancer Drug Screen. Data for the cln2 rad14 strain (AID 165).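 Also: 0% = growth equal to vehicle treated cultures.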 The note with it: S. cerevisiae cln2 rad14 strain, hits give high values. As for the experimental part:
Growth inhibition of yeast strains with defined genetic alterations is measured as a screen for potential anti-cancer activity. Selected strains with alterations in DNA damage repair or cell cycle control were exposed to compounds and growth inhibition was measured relative to vehicle treated controls. The strain used in this assay is cln2 rad14

[1] abbreviates: at 5.0 µM (retest, dose inferred, filed as 0.5).
[2] abbreviates: at 50.0 µM (retest, dose inferred, filed as 5.0).

Compounds without any hit were thinned out: in the full panel of roughly 79,000, 15% have a hit. A number with no mark means an inactive call. Active and inactive are the calls of the source. Rule as the data show it: active = growth inhibition above about 70%; inactive = the rest.

Take `CC(C)/C(Cl)=N\OC(=O)Nc1cccc(Cl)c1`: the growth inhibition is, setting by setting: under setting [1], -3%; under setting [2], 19%; (at 50.0 µM) 72.3% (active).

As for `O=[N+]([O-])c1cccc([N+](=O)[O-])c1S(=O)(=O)c1ccccc1`, the growth inhibition by setting is: under setting [1], -8%; under setting [2], 76% (active); (at 50.0 µM) 34.8%.

As for `CC[C@@]1(O)C(=O)OCc2c1cc1n(c2=O)Cc2cc3c(N)cccc3nc2-1`, the growth inhibition under setting [1] is 35%, the growth inhibition under setting [2] was -11% and the growth inhibition (at 50.0 µM) is -8.35%.

For `S=C(Nc1ccc(Cl)c(Cl)c1)SCc1ccc2c(c1)OCO2`, the growth inhibition is, setting by setting: under setting [1], 5%; under setting [2], 97% (active); (at 50.0 µM) 87.6% (active).

Regarding `Cc1ccc(CSC(N)=Nc2ccccc2)cc1C`, the growth inhibition is -16% under setting [1], 14% under setting [2] and -4.5% (at 50.0 µM).

As to `OCC1OC(OCC(O)C(O)C(O)C(/C=N/Nc2ccccc2)=N/Nc2ccccc2)C(O)C(O)C1O` (configuration not stated), the growth inhibition by setting is: under setting [1], 7%; under setting [2], -1%; (at 50.0 µM) 99.3% (active).

`CC(=O)Cc1ccc[cH-]1.[Fe+2].c1cc[cH-]c1`: the growth inhibition by setting is: under setting [1], -7%; under setting [2], 7%; (at 50.0 µM) 40.5%.

For `CC(=O)OCCOCNC(=S)N/N=C(\C)c1cnccn1`, the growth inhibition reads like this: under setting [1], -9%; under setting [2], 45%; (at 50.0 µM) 60.8%.

For `CNC1C(OC2C(OC3C(O)C(O)C(N=C(N)N)C(O)C3N=C(N)N)OC(C)C2(O)CO)OC(CO)C(O)C1O` (configuration not stated), the growth inhibition runs as follows: under setting [1], 11%; under setting [2], 59%; (at 50.0 µM) 81.8% (active).

Regarding `C#CCCCc1ccccc1`, the growth inhibition under setting [1] was 17%, the growth inhibition under setting [2] is 37% and the growth inhibition (at 50.0 µM) is 18.1%.

In the case of `COc1cc(C2C3=C(COC3=O)Oc3cc4c(cc32)OCO4)ccc1O` (configuration not stated), the growth inhibition under setting [1] was 43%, the growth inhibition under setting [2] is 43% and the growth inhibition (at 50.0 µM) was 34.2%.

For `COc1cc(/C=C2\CCc3ccccc3C2=O)cc(OC)c1OC`, the growth inhibition under setting [1] is 2%, the growth inhibition under setting [2] was 24% and the growth inhibition (at 50.0 µM) was 39.8%.

Take `CC(=O)OC1CCC2(C)C(=CCC3C4CCC5(OC6CC(C)CN(C(C)=O)C6C5C)C(C)=C4C(=O)C32)C1` (configuration not stated): the growth inhibition under setting [1] was 17%, the growth inhibition under setting [2] was 98% (active) and the growth inhibition (at 50.0 µM) is 84.2% (active).

Regarding `C=CC(C)(O)CCC1C(=C)C(O)CC2C(C)(C)CCCC12C` (configuration not stated), the growth inhibition is 50% under setting [1], 66% under setting [2] and 16.7% (at 50.0 µM).
